From PubChem BioAssay (NCATS)
Values without a mark were called inactive. Results filed as inconclusive are left out. Entries that show only a call come without a potency. Active and inactive are the calls of the source. Calls come from the whole dose curve; as a rule, active = well fitted curve in the direction sought with a large enough effect; inconclusive = small, poorly fitted or top-dose-only effect, or another doubt; inactive = no such curve, though single readings can be large; an effect the other way counts as inactive or inconclusive.

Experiments:
[1] = target: Glutathione peroxidase 1 (Homo sapiens) (UniProt P07203); test: Primary qHTS Assay for Inhibitors of Recombinant Selenoprotein Glutathione Peroxidase 1 (GPX1) (AID 1845191); note: nearly all actives have a fitted effect of over 65% in size; note: potency is the fitted concentration of half-maximal effect
Sequence of Glutathione peroxidase 1 (Homo sapiens) (P07203 whole entry, looked up): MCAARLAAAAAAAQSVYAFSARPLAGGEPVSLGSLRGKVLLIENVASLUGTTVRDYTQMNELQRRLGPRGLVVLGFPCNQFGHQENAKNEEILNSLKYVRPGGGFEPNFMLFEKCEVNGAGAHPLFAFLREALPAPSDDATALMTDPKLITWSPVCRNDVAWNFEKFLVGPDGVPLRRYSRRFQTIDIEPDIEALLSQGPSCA
Method in brief: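 GR-coupled assay: compounds preincubated 30 min at room temperature with GPX1, then reaction started with CHP; final 10 nM GPX1, 1 mM GSH, 0.5 mM CHP, 0.5 mM NADPH, 100 nM GR, 0.01% BSA, pH 7.5 Tris buffer. NADPH fluorescence (340/450 nm) read at 0 and 15 min.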

[2] = target: Phospholipid hydroperoxide glutathione peroxidase GPX4 (Homo sapiens) (UniProt P36969); test: Primary qHTS Assay for Inhibitors of Recombinant Selenoprotein Glutathione Peroxidase 4 (GPX4) (AID 1845192); note: nearly all actives have a fitted effect of over 65% in size
Sequence of Phospholipid hydroperoxide glutathione peroxidase GPX4 (Homo sapiens) (P36969 whole entry, looked up): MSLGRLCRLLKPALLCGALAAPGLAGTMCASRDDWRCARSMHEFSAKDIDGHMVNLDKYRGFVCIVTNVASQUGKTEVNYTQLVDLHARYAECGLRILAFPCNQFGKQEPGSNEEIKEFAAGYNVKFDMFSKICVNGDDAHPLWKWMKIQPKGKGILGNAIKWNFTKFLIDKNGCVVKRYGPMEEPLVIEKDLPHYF
Method in brief: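 GR-coupled assay: recombinant GPX4 preincubated 30 min with compound at room temperature; final 200 nM GPX4, 1 mM GSH, 0.5 mM cumene hydroperoxide, 0.5 mM NADPH, 100 nM GR, 0.01% BSA, pH 7.5 Tris. NADPH fluorescence (340/450 nm) read at 0 and 15 min.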

[3] = target: Luciferin 4-monooxygenase (Photinus pyralis) (UniProt P08659); test: Primary firefly luciferase (FLuc) qHTS assay for identification of artifact compounds. (AID 1845220); note: nearly all actives have a fitted effect of over 60% in size
Method in brief: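 Enzymatic FLuc inhibition assay: compounds pre-exposed to luciferin/ATP (10 uM each) for 15 min, then purified P. pyralis enzyme at 10 nM added. Read-out: luminescence at 5 min.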

[4] = Primary fluorescence-based thiol-reactive (MSTI) qHTS assay for identification of artifact compounds. (AID 1845221); note: nearly all actives have a fitted effect of over 65% in size; note: potency is the fitted concentration of half-maximal effect
Method in brief: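 A multi-concentration qHTS design tested compounds against 4 uM MSTI, pH 7.4 phosphate-buffered saline. Plates were protected from light for 1 h at room temperature before imaging fluorescence.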

[5] = tested on: Nanoluciferase (engineered Oplophorus gracilirostris luciferase); test: Primary Nanoluciferase (NLuc) qHTS assay for identification of artifact compounds. (AID 1845222);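 note: NLuc secreted into diluted conditioned medium of S16 cells; series mostly up to about 54 µM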
Method in brief: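 S16 cell supernatant NLuc, 1:55; cpds qHTS; 15 min RT dark; Nano-Glo substrate 1:100, 5 min; luminescence; Hill fit of % inhibition.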

[6] = Primary redox qHTS assay for identification of artifact compounds. (AID 1845223)
Method in brief: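 Amplex Red (25 uM) and HRP (250 mU/mL) in HBSS, with compounds for 15 min, then 250 uM DTT for 30 min, room temperature, dark. Fluorescence 525/598 nm read; normalized to DMSO and 10 uM DA3003; Hill fit.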

Row | Structure (SMILES) | Potency [1] | Potency [2] | Potency [3] | Potency [4] | Potency [5] | Potency [6]
1 | CC(=O)O[C@@H]1[C@@H](OC(C)=O)[C@H](C)O[C@@H](O[C@H]2[C@@H]3C=CO[C@@H](O[C@@H]4O[C@H](CO)[C@@H](O)[C@H](O)[C@H]4O)[C@@H]3[C@@]3(CO)O[C@@H]23)[C@@H]1OC(=O)/C=C/c1ccccc1 | inactive | inactive | inactive | inactive | inactive | inactive
2 | CCC(C)C(=O)Oc1cc(C)ccc1C1(COC(=O)C(C)C)CO1 (stereo not drawn) | inactive | inactive | inactive | inactive | inactive | inactive
3 | C=C1C(=O)O[C@H]2/C=C(/C)[C@@H](OC(C)=O)C/C=C(\C)C[C@@H](OC(=O)/C(=C/C)COC(=O)/C(=C/C)CO)[C@@H]12 | inactive | inactive | inactive | inactive | inactive | inactive
4 | COc1ccccc1N1CCN(CC(C(=O)NC(C)(C)C)c2ccccc2)CC1 (stereo not drawn) | inactive | inactive | inactive | inactive | inactive | inactive
5 | N[C@@H]1c2cccnc2[C@H](OC(=O)N2CCC(n3c(=O)[nH]c4ncccc43)CC2)CC[C@H]1c1cccc(F)c1F | inactive | inactive | inactive | inactive | inactive | inactive
6 | Fc1ccc(-c2nc(C3CCNCC3)sc2-c2ccnc(NC3CC3)n2)cc1 | inactive | inactive | inactive | inactive | inactive | inactive
7 | O=S(=O)(N[C@H]1CCCC[C@@H]1N1CCOCC1)c1ccc(Cl)cc1 | inactive | inactive | inactive | inactive | inactive | inactive
8 | O=C(/C=C/c1ccccc1O)O[C@@H]1O[C@H](CO)[C@@H](O)[C@H](O)[C@H]1O | inactive | inactive | inactive | inactive | inactive | inactive
9 | Nc1c(S(=O)(=O)c2ccccc2)c2nc3ccccc3nc2n1-c1ccc(F)cc1 | 20.2 µM (active) | inactive | inactive | inactive | inactive | inactive
10 | CC(=O)OC1[C@H]2[C@@H](C[C@@H](C)[C@@H]3C=CC(=O)[C@@]13C)OC(=O)[C@@H]2C (stereo partly drawn) | inactive | inactive | inactive | 23.8 µM (active) | inactive | inactive
11 | C=C1C(=O)O[C@H]2C[C@@H](C)[C@@H]3CCC(=O)[C@@]3(C)C[C@H]12 | inactive | inactive | inactive | inactive | inactive | inactive
12 | CC(C)=C1C[C@@]2(C)C(=CC1=O)CC[C@@H](OC(=O)/C(C)=C/CO)[C@@H]2C | inactive | inactive | inactive | inactive | inactive | inactive
13 | CC(=O)NCc1cccc(OC[C@@H](O)CNCCc2ccc(NS(=O)(=O)c3ccccc3)cc2)c1 | inactive | inactive | inactive | inactive | inactive | inactive
14 | O=C(c1ccc(Cl)cc1)N1CCN(c2ccnc3cc(Cl)ccc23)CC1 | inactive | inactive | inactive | inactive | inactive | inactive
15 | CC(=O)O[C@@H]1C[C@@]23C[C@@]24CC[C@H](O[C@@H]2OC[C@H](O)[C@H](O)[C@H]2O)C(C)(C)[C@@H]4CC[C@H]3[C@]2(C)[C@@H](O)C34O[C@H](C[C@@H](C)[C@@H]3[C@@]12C)[C@@H](C(C)(C)O)O4 | inactive | inactive | inactive | inactive | inactive | inactive
16 | COc1c(C(O)CC(C)C)ccc2c1C(=O)OCc1cc(C)cc(O)c1O2 (stereo not drawn) | inactive | inactive | inactive | inactive | inactive | inactive
17 | CC#CC(=O)Nc1ccc2ncnc(Nc3cccc(Br)c3)c2c1 | inactive | inactive | inactive | inactive | inactive | inactive
18 | CN(C)CCOc1cc(NS(=O)(=O)c2c(Cl)cc(C(F)(F)F)cc2Cl)ccc1Cl | inactive | inactive | inactive | inactive | inactive | inactive
19 | Cn1ncc(Cl)c1-c1cc(C(=O)N[C@H](CN)Cc2ccc(F)c(F)c2)sc1Cl | inactive | inactive | inactive | inactive | inactive | inactive
20 | CCC(C)C(=O)OC1C(C)C2(O)C(C=C(CO)CC3(O)C(=O)C(C)=CC32)C2C(C)(C)C12OC(=O)C(C)C (stereo not drawn) | inactive | inactive | inactive | inactive | inactive | inactive
21 | COCCN(C(=O)c1cc(OC)c(OC)c(OC)c1)c1nc(-c2ccccc2)cs1 | inactive | inactive | inactive | inactive | inactive | inactive
22 | CC1CCCC(O)CCC/C=C/c2cc(OS(=O)(=O)O)cc(O)c2C(=O)O1 (stereo not drawn) | inactive | inactive | inactive | inactive | inactive | inactive
23 | COc1ccc(C2(N(C)C(=O)c3ccc(NC(=O)c4ccco4)cc3)CCOCC2)cc1 | inactive | inactive | inactive | inactive | inactive | inactive
